The results in this text go back to PubChem BioAssay (EPA / NIEHS).

“And” between values parts separate entries of the source, which are not always exact repeats. Identical values can stand only once. The source holds several records for some structures; these can differ, active in one and inactive in another. The source made the active and inactive calls. The calls were made as follows: active = hit-call score of the fitted dose curve at least 0.9, where 1 is the maximum; inactive = score below 0.9.

Broadly, the AC50 is the midpoint of the concentration-response curve, whichever way the signal moves.

In test [1] the target is Transcription factor E2F1 (Homo sapiens) (UniProt Q01094). Nature of the test: ATG_E2F_CIS: Attagene CIS-FACTORIAL HepG2 Assay for human E2F Transcription Factor 1 (AID 2282935). The note with it: HepG2 Attagene cis-reporter, E2F reporter RNA transcripts; actives raise or lower the signal. An outline of the steps:
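Multiplexed cis-reporter assay: HepG2, transient transfection, 24 h dosing, mRNA quantitation by labeled RT-PCR and CE.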

Test [2] is described as follows: ATG_E_Box_CIS: Attagene CIS-FACTORIAL HepG2 Assay for human Enhancer Box (E-box) (AID 2282936). The note with it: HepG2 E-box cis-reporter transcription, actives raise or lower the signal. The procedure, abridged: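 Multiplexed CIS reporter system in transiently transfected HepG2 cells measures native transcription factor activity. Reporter RNA after 24 h exposure is profiled by RT-PCR-capillary electrophoresis.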

A short description of test [3]: ATG_M_61_CIS: Attagene CIS-FACTORIAL HepG2 Assay for M61 Transcription Factor (Internal Marker) (AID 2282937). The note with it: HepG2 Attagene CIS-FACTORIAL M61 internal marker reporter; actives raise or lower the signal. An outline of the steps:
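Fluorescence from labelled cDNA fragments, separated by capillary electrophoresis, quantifies reporter induction. HepG2 cells bearing transiently transfected cis-promoter MRTUs were incubated with test chemical for 24 h; DMSO defined baseline for gain/loss fitting.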

Test [4] in a line: ATG_EGR_CIS: Attagene CIS-FACTORIAL HepG2 Assay for human Early Growth Response 1 (EGR1) (AID 2282938). Particulars: HepG2 Attagene CIS-FACTORIAL EGR reporter mRNA; actives raise or lower the signal. The procedure, abridged: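 Cell-based multiplex transcription assay: HepG2 carrying transfected cis-element reporter units, 24 h chemical treatment. Fluorescence from capillary electrophoresis of RT-PCR products gives mRNA levels; fitting is bidirectional relative to DMSO.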

A short description of test [5]: ATG_M_19_CIS: Attagene CIS-FACTORIAL HepG2 Assay for M19 Transcription Factor (Internal Marker) (AID 2282939). Particulars: HepG2 Attagene CIS-FACTORIAL M19 internal marker reporter; actives raise or lower the signal. An outline of the steps:
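Internal marker readout, fitted in both directions against DMSO, from HepG2 cells carrying transfected cis-element reporter constructs; RT-PCR and capillary electrophoresis of reporter mRNA after 24 h exposure.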

Test [6] can be described thus: ATG_ERE_CIS: Attagene CIS-FACTORIAL HepG2 Assay for Estrogen Response Element (ERE) (AID 2282940). Particulars: HepG2 ERE cis-reporter, Attagene RNA transcript; actives raise or lower the signal. An outline of the steps:
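After 24 h compound treatment, RNA from transfected HepG2 cells was reverse-transcribed, reporter cDNA PCR-amplified, FAM-labelled, HpaI-cut and resolved by capillary electrophoresis. ERE-driven cis reporter transcripts reflect endogenous factors; gain or loss scored against DMSO.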

Test [7] in a line: ATG_Ets_CIS: Attagene CIS-FACTORIAL HepG2 Assay for human Erythroblast Transformation Specific (ETS) (AID 2282941). Particulars: HepG2 ETS cis-reporter transcription, actives raise or lower the signal. The procedure, abridged: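 HepG2 cells transiently transfected with cis-promoter reporter transcription units were dosed for 24 h; reporter mRNA was measured by RT-PCR, 6-FAM primer extension, HpaI digestion and capillary electrophoresis, with bidirectional fitting against DMSO baseline.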

Test [8] concerns the target Hepatocyte nuclear factor 3-beta (Homo sapiens) (UniProt Q9Y261). Nature of the test: ATG_FoxA2_CIS: Attagene CIS-FACTORIAL HepG2 Assay for human Forkhead box A2 (FOXA2) (AID 2282942). Particulars: HepG2 cis-reporter transcription factor activity, 24 h; actives raise or lower the signal. An outline of the steps:
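In transiently transfected human HepG2 cells, promoter-driven reporter mRNA levels after 24 h chemical exposure are determined via RT-PCR with capillary electrophoresis. DMSO serves as baseline for bidirectional fitting.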

Test [9] is described as follows: ATG_FoxO_CIS: Attagene CIS-FACTORIAL HepG2 Assay for human Forkhead box O (FoxO) (AID 2282943). The note with it: HepG2 Attagene cis-reporter, FoxO element, mRNA; actives raise or lower the signal. An outline of the steps:
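HepG2 cells transiently transfected with cis-promoter-driven multiple reporter transcription units; 24 h after chemical dosing, reporter mRNA quantified by RT-PCR, fluorescent primer extension, HpaI digestion and capillary electrophoresis. Bidirectional fitting versus DMSO baseline.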

Test [10] can be described thus: ATG_GATA_CIS: Attagene CIS-FACTORIAL HepG2 Assay for human GATA Binding Protein (AID 2282944). The note with it: HepG2 GATA cis-element reporter, Attagene multiplex mRNA; actives raise or lower the signal. An outline of the steps:
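Reporter transcripts from a GATA cis-regulated unit, among multiplexed reporters in transfected HepG2 cells, were measured by RT-PCR with capillary electrophoresis after 24 h dosing. Induction or loss scored relative to DMSO.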

Chain of Transcription factor E2F1 (Homo sapiens) (Q01094 whole entry, looked up): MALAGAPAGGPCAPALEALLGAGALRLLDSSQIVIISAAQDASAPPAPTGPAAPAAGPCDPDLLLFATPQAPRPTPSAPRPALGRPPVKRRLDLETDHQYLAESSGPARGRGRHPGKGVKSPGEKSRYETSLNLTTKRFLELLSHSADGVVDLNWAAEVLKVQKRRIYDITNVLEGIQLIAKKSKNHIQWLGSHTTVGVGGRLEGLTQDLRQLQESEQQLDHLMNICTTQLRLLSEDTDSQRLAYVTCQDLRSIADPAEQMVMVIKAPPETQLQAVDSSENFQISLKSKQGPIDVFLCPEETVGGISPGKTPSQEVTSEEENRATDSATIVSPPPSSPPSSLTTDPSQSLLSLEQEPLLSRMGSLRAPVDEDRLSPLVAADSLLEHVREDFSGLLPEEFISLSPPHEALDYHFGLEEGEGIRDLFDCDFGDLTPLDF
Chain of Hepatocyte nuclear factor 3-beta (Homo sapiens) (Q9Y261 whole entry, looked up): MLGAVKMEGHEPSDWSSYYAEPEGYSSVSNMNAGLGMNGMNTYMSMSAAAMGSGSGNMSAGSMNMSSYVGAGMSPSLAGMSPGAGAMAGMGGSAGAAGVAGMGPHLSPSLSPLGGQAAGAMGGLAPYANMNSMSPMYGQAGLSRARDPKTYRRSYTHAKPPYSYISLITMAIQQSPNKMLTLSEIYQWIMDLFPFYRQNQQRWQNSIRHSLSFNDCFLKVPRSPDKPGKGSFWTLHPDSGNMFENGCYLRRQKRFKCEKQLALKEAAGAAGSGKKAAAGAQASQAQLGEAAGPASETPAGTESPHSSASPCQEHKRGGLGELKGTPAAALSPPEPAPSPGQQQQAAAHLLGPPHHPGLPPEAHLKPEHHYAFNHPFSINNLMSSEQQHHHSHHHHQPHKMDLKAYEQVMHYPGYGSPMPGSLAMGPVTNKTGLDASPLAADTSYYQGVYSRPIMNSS

Take `COP(N)(=O)SC` (stereo not drawn): the result in test [1], in [2], in test [3], in test [4], in test [5] and in test [6] was inactive. The result in [7], in [8], in test [9] and in test [10] was inactive.
Consider `CNC(=S)S`, for which the outcome in test [1], in [2], in [3], in test [4], in [5] and in test [6] was inactive. The outcome in [7], in test [8] and in test [9] was inactive. Also, the AC50 in [4] is 50 µM (active).
With `C#CCOS(=O)OC1CCCCC1Oc1ccc(C(C)(C)C)cc1` (stereo not drawn), the outcome in test [1], in test [2], in test [3], in [5], in test [6] and in test [7] was inactive. Moreover, the molecule was classed as inactive in [8] and in test [9]. Besides, in [4], the AC50 is 1.46 µM (active).
As to `O=C(O)c1nc(Cl)ccc1Cl`, the molecule was called inactive in test [1], in test [2], in test [4], in test [5], in test [6] and in test [7]. In addition, the result in [8] and in [9] was inactive.
For the molecule `CCCC1COC(Cn2cncn2)(c2ccc(Cl)cc2Cl)O1` (stereo not drawn), the AC50 was 85.1 µM (active) in test [1], 1.71 µM (active) in test [6] and 58 µM (active) in test [7]. In addition, the molecule was called inactive in test [1], in [2], in [4], in test [5], in test [6] and in [7]. For the same molecule, the molecule was called inactive in test [8] and in test [9].
Consider `CCCN(CCC)c1c([N+](=O)[O-])cc(S(N)(=O)=O)cc1[N+](=O)[O-]`, for which the call in [1], in test [2], in [3], in test [4], in test [5] and in test [6] was inactive. Moreover, the outcome in test [7], in test [8] and in test [9] was inactive.
With `C=CC1(C)OC(=O)N(c2cc(Cl)cc(Cl)c2)C1=O` (stereo not drawn), the molecule was classed as inactive in [1], in [2], in test [3], in test [4], in [5] and in test [6]. For the same molecule, the molecule was classed as inactive in [7], in test [8] and in test [9].
As to `CCNc1nc(Cl)nc(NC(C)C)n1`, the outcome in test [1], in test [2], in test [3], in test [4], in [5] and in test [6] was inactive. Also, the outcome in [7], in [8] and in [9] was inactive.
In the case of `CC(C)(C)c1ccc(CSc2cnn(C(C)(C)C)c(=O)c2Cl)cc1`, the outcome in test [1], in test [2], in test [5], in test [7], in [8] and in test [9] was inactive. Moreover, the AC50 in test [4] was 0.128 µM (active); in [6] it was 5.23 µM (active).
Regarding `N#CC(CCc1ccc(Cl)cc1)(Cn1cncn1)c1ccccc1` (stereo not drawn), the call in [1], in [2], in test [3], in [4], in test [5] and in [6] was inactive. The molecule was called inactive in test [7], in test [8] and in test [9].
On to `COc1ccc(C(c2ccc(OC)cc2)C(Cl)(Cl)Cl)cc1`, for which the call in [1], in test [2], in test [4], in test [5], in [6] and in test [7] was inactive. For the same molecule, the molecule was classed as inactive in test [8], in test [9] and in test [10]. The AC50 in test [2] is 27 µM (active) and 5.64 µM (active); in test [6], 5.09 µM (active) [middle of 4 runs].
Consider `Oc1ccccc1-c1ccccc1`, for which the molecule was called inactive in test [1], in test [2], in test [3], in [4], in [5] and in [6]. The outcome in test [7], in test [8] and in [9] was inactive. In addition, the AC50 in test [4] was 62.4 µM (active); in test [6], 13.1 µM (active).
As to `CNC(=O)ON=CC(C)(C)SC`, the AC50 in [1] was 149 µM (active). The call in test [1], in test [2], in [4], in test [5], in [6] and in [7] was inactive. The outcome in [8] and in test [9] was inactive.
